Source: the supplement of paper PMC12350171
Structures can show the parent of a compound that is named as a salt.

System: Haemophilus parainfluenzae
Assay: growth AUC normalised to DMSO control (fraction of control); higher = less growth inhibition, active = hit call of the paper
Conditions: 20 µM;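 active = AUC significantly below DMSO controls by Student t-fit with adjusted P under 0.01; inactive = not significantly reduced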
How it was run: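 Three biological replicates were carried out, with OD578 read hourly for 24 h. Before inoculation at a starting OD578 of 0.01, pathogens were passaged anaerobically twice; plates were pre-reduced mGAM containing 20 μM compound and 1% DMSO, sealed with breathable membranes, and the Haemophilus parainfluenzae medium carried added hemin and NAD. Area under each growth curve was calculated by the trapezoidal rule up to the exponential-to-stationary transition and normalised to DMSO controls on the same plate.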

Structure (SMILES)	growth AUC normalised to DMSO control
C=CCC1(CC(C)C)C(=O)NC(=O)NC1=O [Butalbital]	0.978 (inactive)
CC1C=CC=CCCC=CC=CC=CC=CC(OC2OC(C)C(O)C(N)C2O)CC2OC(O)(CC(O)C(O)CCC(O)CC(O)CC(O)CC(=O)OC(C)C(C)C1O)CC(O)C2C(=O)O (centres undefined) [Nystatine]	0.988 (inactive)
O=C(CCCN1CCC2(CC1)C(=O)NCN2c1ccccc1)c1ccc(F)cc1 [Spiperone]	0.953 (inactive)
COc1ccc(OC)c(C(O)C(C)N)c1 (centres undefined) [Methoxamine hydrochloride]	1 (inactive)
CC(C)(C)NCC(O)c1cc(Cl)c(N)c(Cl)c1 (centres undefined) [Clenbuterol hydrochloride]	0.984 (inactive)
COc1ccc(CN2CCNCC2)c(OC)c1OC [Trimetazidine dihydrochloride]	1.02 (inactive)
CC[N+]1(C)CCCC(OC(=O)C(O)(c2ccccc2)c2ccccc2)C1 (centres undefined) [Pipenzolate bromide]	0.996 (inactive)
NCC(O)c1ccc(O)cc1 (centres undefined) [Octopamine hydrochloride]	1.03 (inactive)
CC(=O)NC1CCSC1=O (centres undefined) [Citiolone]	1.03 (inactive)
O=[N+]([O-])O[C@@H]1CO[C@H]2[C@@H]1OC[C@@H]2O [Isosorbide mononitrate]	1.05 (inactive)
C=C1C[C@@H]2[C@H](CC[C@]3(C)C(=O)CC[C@@H]23)[C@@]2(C)C=CC(=O)C=C12 [Exemestane]	0.967 (inactive)
O=c1c2ccccc2[se]n1-c1ccccc1 [Ebselen]	0.874 (inactive)
O=C(CCCN1CCC(n2c(=O)[nH]c3ccccc32)CC1)c1ccc(F)cc1 [Benperidol]	1.03 (inactive)
C[N+](C)(C)CCCCCCCCCC[N+](C)(C)C [Decamethonium bromide]	1.03 (inactive)
CCN[C@@H](C)Cc1cccc(C(F)(F)F)c1 [Dexfenfluramine hydrochloride]	1.01 (inactive)
C=C(C)[C@@H]1[C@H]2OC(=O)[C@@H]1[C@]1(O)C[C@H]3O[C@]34C(=O)O[C@H]2[C@]14C [Picrotoxinin]	1 (inactive)
CC(C)(C)NCC(O)c1ccccc1Cl (centres undefined) [Tulobuterol hydrochloride]	1 (inactive)
Fc1ccc(C(OCCN2CCN(CCCc3ccccc3)CC2)c2ccc(F)cc2)cc1	0.991 (inactive)
C=C1CC[C@@]2(O)[C@H]3Cc4ccc(O)c5c4[C@@]2(CCN3CC2CC2)[C@H]1O5 [Nalmefene hydrochloride]	0.969 (inactive)
C1CCc2nnnn2CC1 [Pentylenetetrazole]	1.01 (inactive)

Structure (SMILES)	growth AUC normalised to DMSO control
CCOC(=O)c1cncn1[C@H](C)c1ccccc1 [Etomidate]	1.02 (inactive)
CC(C)CC(N(C)C)C1(c2ccc(Cl)cc2)CCC1 (centres undefined) [Sibutramine hydrochloride]	0.969 (inactive)
C[N+]12CCC(CC1)C(OC(=O)C(O)(c1ccccc1)c1ccccc1)C2 (centres undefined) [Clidinium bromide]	0.998 (inactive)
CN(C)[C@@H]1C(=O)C(C(N)=O)=C(O)[C@@]2(O)C(=O)C3=C(O)c4c(O)ccc(Cl)c4[C@@](C)(O)[C@H]3C[C@@H]12 [Chlortetracycline hydrochloride]	0.0445 (active)
C[N+]1(C)[C@@H]2CC[C@H]1C[C@@H](OC(=O)C(CO)c1ccccc1)C2 (some centres undefined) [Methylatropine nitrate]	1.05 (inactive)
CC(C)N(CCC(C(N)=O)(c1ccccc1)c1ccccn1)C(C)C (centres undefined) [Disopyramide]	0.997 (inactive)
CNC(=O)Oc1ccc2c(c1)[C@]1(C)CCN(C)[C@@H]1N2C [Eserine hemisulfate salt]	0.975 (inactive)
CN1[C@@H]2CC[C@H]1C[C@@H](OC(=O)C(CO)c1ccccc1)C2 (some centres undefined) [Atropine sulfate monohydrate]	1.06 (inactive)
COc1ccc(C(CN(C)C)C2(O)CCCCC2)cc1 (centres undefined) [Venlafaxine]	1.33 (inactive)
NCCc1c[nH]c2ccc(O)cc12 [Serotonin hydrochloride]	1.07 (inactive)
CC(CCc1ccccc1)NC(C)C(O)c1ccc(O)cc1 (centres undefined) [Nylidrin]	0.988 (inactive)
C[N+]1(C)CCOC(O)(c2ccc(-c3ccc(C4(O)C[N+](C)(C)CCO4)cc3)cc2)C1 (centres undefined) [Hemicholinium bromide]	0.977 (inactive)
CC(=O)O[C@H]1C[C@@H]2CC[C@@H]3[C@H](CC[C@@]4(C)[C@H]3C[C@H]([N+]3(C)CCCCC3)[C@@H]4OC(C)=O)[C@@]2(C)C[C@@H]1[N+]1(C)CCCCC1 [Pancuronium bromide]	1.04 (inactive)
O=C1CC[C@@]2(O)[C@H]3Cc4ccc(O)c5c4[C@@]2(CCN3CC2CC2)[C@H]1O5 [Naltrexone hydrochloride dihydrate]	0.995 (inactive)
CC(Cc1ccccc1)NCCC(c1ccccc1)c1ccccc1 (centres undefined) [Prenylamine lactate]	1.05 (inactive)
CCC1(CC)C(=O)C=CNC1=O [Pyrithyldione]	1.01 (inactive)
COc1cc2c(c(OC)c1OC)-c1ccc(OC)c(=O)cc1[C@@H](NC(C)=O)CC2 [Colchicine]	0.981 (inactive)
COc1cc([C@@H]2c3cc4c(cc3[C@H](O)[C@H]3COC(=O)[C@H]23)OCO4)cc(OC)c1OC [Podophyllotoxin]	1.04 (inactive)
Oc1ccc2c3c1O[C@H]1[C@@H](O)CC[C@@]4(O)[C@@H](C2)N(CC2CCC2)CC[C@]314 [Nalbuphine hydrochloride]	0.982 (inactive)
